Experimental data published in PubChem BioAssay AID1159580 (chemical genetic matrix, 2015).
Hit rate of the full screen: of about 5,500 compounds, about 2,000 (36%) were called active. Not shown: some 18% with an inconclusive outcome. Rule as the data show it: active = normalized growth mostly below about 0.91 (no sharp cut-off); inconclusive = no clear call, values can overlap the other calls; inactive = mostly above about 0.92. Some of the results follow.

Assay: chemical genetic growth profiling, strain panel (AID 1159580);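 also: tested at 20 µM; growth read once vehicle control cultures reached saturation at 30 °C; 1 = growth at the plate median or of vehicle wells; lower values mean less growth of the strain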
Conditions: growth OD

Measured: normalized growth

O=C(O)c1cccnc1
active: S. cerevisiae deletion strains, locus YLR268W, strain sec22, stronger effect = lower value 1.13 [resistant]
inactive: S. cerevisiae deletion strains, locus YJR075W, strain HOC1, stronger effect = lower value 1.06 | S. cerevisiae deletion strains, locus YKL009W, strain mrt4, stronger effect = lower value 0.982 | S. cerevisiae deletion strains, locus YKL068W, stronger effect = lower value 0.991 | S. cerevisiae deletion strains, locus YKL085W, strain MDH1 (second series), stronger effect = lower value 1.01 | S. cerevisiae deletion strains, locus YKL085W, strain MDH1, stronger effect = lower value 1.01 | S. cerevisiae deletion strains, locus YKL160W, strain elf1, stronger effect = lower value 1.01 | S. cerevisiae deletion strains, locus YKL190W, strain CNB1, stronger effect = lower value 0.997 | S. cerevisiae deletion strains, locus YKR001C, strain vps1, stronger effect = lower value 0.986 | S. cerevisiae deletion strains, locus YKR026C, strain gcn3, stronger effect = lower value 0.988 | S. cerevisiae deletion strains, locus YKR091W, strain srl3, stronger effect = lower value 0.996 | S. cerevisiae deletion strains, locus YLL001W, strain dnm1, stronger effect = lower value 0.999 | S. cerevisiae deletion strains, locus YLL026W, stronger effect = lower value 1 | S. cerevisiae deletion strains, locus YLL041C, strain sdh2, stronger effect = lower value 0.992 | S. cerevisiae deletion strains, locus YLR027C, strain aat2, stronger effect = lower value 1 | S. cerevisiae deletion strains, locus YLR039C, strain RIC1, stronger effect = lower value 0.982 | S. cerevisiae deletion strains, locus YLR058C, strain SHM2, stronger effect = lower value 0.981 | S. cerevisiae deletion strains, locus YLR102C, strain apc9, stronger effect = lower value 0.997 | S. cerevisiae deletion strains, locus YLR113W, strain HOG1, stronger effect = lower value 0.995 | S. cerevisiae deletion strains, locus YLR221C, strain rsa3, stronger effect = lower value 1.02 | S. cerevisiae deletion strains, locus YLR258W, strain gsy2, stronger effect = lower value 1.01 | S. cerevisiae deletion strains, locus YLR262C, strain YPT6 (second series), stronger effect = lower value 1.01 | S. cerevisiae deletion strains, locus YLR262C, strain YPT6, stronger effect = lower value 0.941 | S. cerevisiae deletion strains, locus YLR320W, strain mms22, stronger effect = lower value 1.02 | S. cerevisiae deletion strains, locus YLR330W, strain CHS5, stronger effect = lower value 0.999 | S. cerevisiae deletion strains, locus YLR342W, strain FKS1 (second series), stronger effect = lower value 0.999 | S. cerevisiae deletion strains, locus YLR342W, strain FKS1, stronger effect = lower value 0.992 | S. cerevisiae deletion strains, locus YLR357W, strain rsc2, stronger effect = lower value 0.991 | S. cerevisiae deletion strains, locus YLR370C, strain arc18, stronger effect = lower value 1 | S. cerevisiae deletion strains, locus YLR371W, strain rom2, stronger effect = lower value 0.985 | S. cerevisiae deletion strains, locus YLR384C, strain iki3, stronger effect = lower value 1.01 | S. cerevisiae deletion strains, locus YLR418C, strain cdc73, stronger effect = lower value 1.04 | S. cerevisiae deletion strains, locus YML016C, strain PPZ1, stronger effect = lower value 1.01 | S. cerevisiae deletion strains, locus YML032C, strain rad52, stronger effect = lower value 1.05 | S. cerevisiae deletion strains, locus YML120C, strain ndi1, stronger effect = lower value 0.993 | S. cerevisiae deletion strains, locus YML124C, strain tub3, stronger effect = lower value 0.995 | S. cerevisiae deletion strains, locus YMR058W, strain fet3, stronger effect = lower value 0.996 | S. cerevisiae deletion strains, locus YMR078C, strain ctf18, stronger effect = lower value 0.991 | S. cerevisiae deletion strains, locus YMR125W, strain sto1, stronger effect = lower value 0.979 | S. cerevisiae deletion strains, locus YMR129W, stronger effect = lower value 0.97 | S. cerevisiae deletion strains, locus YMR205C, strain PFK2, stronger effect = lower value 1.04 | S. cerevisiae deletion strains, locus YMR223W, strain ubp8, stronger effect = lower value 1 | S. cerevisiae deletion strains, locus YMR231W, strain pep5, stronger effect = lower value 1 | S. cerevisiae deletion strains, locus YMR263W, strain SAP30, stronger effect = lower value 1.01 | S. cerevisiae deletion strains, locus YMR307W, strain GAS1, stronger effect = lower value 0.938 | S. cerevisiae deletion strains, locus YNL067W, strain RPL9B, stronger effect = lower value 1.03 | S. cerevisiae deletion strains, locus YNL071W, strain lat1, stronger effect = lower value 0.975 | S. cerevisiae deletion strains, locus YNL128W, strain TEP1, stronger effect = lower value 0.971 | S. cerevisiae deletion strains, locus YNL153C, strain GIM3, stronger effect = lower value 1.03 | S. cerevisiae deletion strains, locus YNL183C, strain NPR1, stronger effect = lower value 0.961 | S. cerevisiae deletion strains, locus YNL209W, strain ssb2, stronger effect = lower value 0.99 | S. cerevisiae deletion strains, locus YNL233W, strain BNI4, stronger effect = lower value 1.05 | S. cerevisiae deletion strains, locus YNL248C, strain rpa49, stronger effect = lower value 1.01 | S. cerevisiae deletion strains, locus YNL250W, strain rad50, stronger effect = lower value 0.991 | S. cerevisiae deletion strains, locus YNL271C, strain bni1, stronger effect = lower value 0.992 | S. cerevisiae deletion strains, locus YNL298W, strain CLA4, stronger effect = lower value 0.977 | S. cerevisiae deletion strains, locus YNL307C, strain MCK1, stronger effect = lower value 1.02 | S. cerevisiae deletion strains, locus YNL322C, strain KRE1 (second series), stronger effect = lower value 0.997 | S. cerevisiae deletion strains, locus YNL322C, strain KRE1, stronger effect = lower value 0.996 | S. cerevisiae deletion strains, locus YNR049C, strain mso1, stronger effect = lower value 0.994 | S. cerevisiae deletion strains, locus YNR052C, strain pop2, stronger effect = lower value 1 | S. cerevisiae deletion strains, locus YOL006C, strain TOP1, stronger effect = lower value 1.03 | S. cerevisiae deletion strains, locus YOL012C, strain htz1 1.06 | S. cerevisiae deletion strains, locus YOL147C, strain pex11, stronger effect = lower value 1 | S. cerevisiae deletion strains, locus YOR001W, strain rrp6, stronger effect = lower value 0.977 | S. cerevisiae deletion strains, locus YOR061W, strain CKA2, stronger effect = lower value 0.97 | S. cerevisiae deletion strains, locus YOR069W, strain VPS5, stronger effect = lower value 0.996 | S. cerevisiae deletion strains, locus YOR070C, strain gyp1, stronger effect = lower value 1 | S. cerevisiae deletion strains, locus YOR080W, strain dia2, stronger effect = lower value 0.993 | S. cerevisiae deletion strains, locus YOR083W, strain WHI5, stronger effect = lower value 1.03 | S. cerevisiae deletion strains, locus YOR106W, strain vam3, stronger effect = lower value 1.05 | S. cerevisiae deletion strains, locus YOR136W, strain idh2, stronger effect = lower value 1 | S. cerevisiae deletion strains, locus YOR144C, strain elg1, stronger effect = lower value 0.995 | S. cerevisiae deletion strains, locus YOR184W, strain ser1, stronger effect = lower value 1.03 | S. cerevisiae deletion strains, locus YOR231W, strain MKK1, stronger effect = lower value 1.01 | S. cerevisiae deletion strains, locus YOR265W, strain rbl2, stronger effect = lower value 1 | S. cerevisiae deletion strains, locus YOR270C, strain vph1, stronger effect = lower value 0.978 | S. cerevisiae deletion strains, locus YOR290C, strain snf2, stronger effect = lower value 0.996 | S. cerevisiae deletion strains, locus YOR316C, strain cot1, stronger effect = lower value 0.998 | S. cerevisiae deletion strains, locus YPL051W, strain arl3, stronger effect = lower value 1.05 | S. cerevisiae deletion strains, locus YPL055C, strain LGE1, stronger effect = lower value 1.01 | S. cerevisiae deletion strains, locus YPL078C, strain atp4, stronger effect = lower value 0.999 | S. cerevisiae deletion strains, locus YPL106C, strain sse1, stronger effect = lower value 1.03 | S. cerevisiae deletion strains, locus YPL240C, strain hsp82, stronger effect = lower value 1.01 | S. cerevisiae deletion strains, locus YPL241C, strain CIN2, stronger effect = lower value 0.992 | S. cerevisiae deletion strains, locus YPL256C, strain CLN2, stronger effect = lower value 1.01 | S. cerevisiae deletion strains, locus YPR119W, strain clb2, stronger effect = lower value 0.998 | S. cerevisiae deletion strains, locus YPR141C, strain kar3, stronger effect = lower value 0.991 | S. cerevisiae deletion strains, locus YPR163C, strain tif3, stronger effect = lower value 0.995 | S. cerevisiae deletion strains, locus YPR167C, strain met16, stronger effect = lower value 1 | S. cerevisiae deletion strains, strain wtn01, stronger effect = lower value 1.04 | S. cerevisiae strains, strain wild type, stronger effect = lower value 0.995
